Experimental data taken from PubChem BioAssay (EPA / NIEHS).
Results filed as inconclusive are left out. Some compounds were tested as several samples or in several runs, with calls that do not always agree. Activity calls are given as the source filed them. Rule for the calls: active = hit-call score of the fitted dose curve at least 0.9, where 1 is the maximum; inconclusive = response in the unintended direction; inactive = score below 0.9. Peptide text beside a SMILES is read from it.

Each compound was assayed against Peroxisome proliferator-activated receptor gamma (Homo sapiens) (UniProt P37231) (assay: NVS_NR_hPPARg: NovaScreen (NVS) Nuclear Receptor Binding Assay for human Peroxisome Proliferator-activated Receptor gamma (PPARg) (AID 2283370)).
Peroxisome proliferator-activated receptor gamma (Homo sapiens), sequence (P37231 whole entry, looked up): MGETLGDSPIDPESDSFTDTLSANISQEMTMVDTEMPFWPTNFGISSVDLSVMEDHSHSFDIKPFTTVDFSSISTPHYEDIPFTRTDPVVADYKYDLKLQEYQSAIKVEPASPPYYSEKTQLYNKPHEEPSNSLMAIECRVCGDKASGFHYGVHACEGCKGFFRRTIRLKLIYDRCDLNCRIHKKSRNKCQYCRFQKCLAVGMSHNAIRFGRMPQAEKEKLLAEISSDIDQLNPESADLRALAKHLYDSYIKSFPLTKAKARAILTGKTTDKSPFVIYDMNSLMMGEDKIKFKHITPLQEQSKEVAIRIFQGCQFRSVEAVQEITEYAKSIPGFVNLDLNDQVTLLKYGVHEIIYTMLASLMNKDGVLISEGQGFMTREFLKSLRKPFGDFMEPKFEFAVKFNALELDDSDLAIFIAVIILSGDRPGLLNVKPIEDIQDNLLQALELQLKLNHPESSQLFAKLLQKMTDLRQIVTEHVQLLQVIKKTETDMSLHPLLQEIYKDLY
Experimental: NVS_NR_hPPARg is a biochemical, single-readout assay that uses extracted gene-proteins in a cell-free assay. Measurements were taken 2 hours after chemical dosing in a 384-well plate.NVS_NR_hPPARg is one of one assay component(s) measured or calculated from the NVS_NR_hPPARg assay. It is designed to make measurements of fluorescent polarization, a form of binding reporter, as detected with fluorescence polarization signals by Fluorescence Polarization technology.Data from the assay component NVS_NR_hPPARg was analyzed into 1 assay endpoint. This assay endpoint, NVS_NR_hPPARg, was analyzed in the positive analysis fitting direction relative to DMSO as the negative control and baseline of activity. Using a type of binding reporter, loss-of-signal activity can be used to understand changes in the binding as they relate to the gene PPARG. Furthermore, this assay endpoint can be referred to as a primary readout, because the performed assay has only produced 1 assay endpoint. To generalize the intended target to other relatable targets, this assay endpoint is annotated to the nuclear receptor intended target family, where the subfamily is non-steroidal.
Binding assays used specific radioligands (tritiated, iodinated) with non-radioactive competitive displacement ligands in agonist or antagonist protocols (as indicated) and various reference compounds and inhibitors to titrate specific binding to receptors and transporters. Most enzyme assays (CYPs, kinases, phosphatases, proteases, HDACs) used recombinant protein and specific substrates (fluorescence mostly, some colorimetric and radioactive) and inhibitors, followed by a biochemical separation of substrate and product. All assays for the biochemical HTS were initially run in duplicate at a single concentration (10 uM for CYP450 assays and 25 uM for all others). […] Each assay was run with positive and negative controls, and concurrent controls on every plate. The follow-up (secondary) screen tested active chemical-pairs in concentration series, as well as a few additional assays not tested in the primary screen, some selected negative inactives, and several cases re-run in the concentration series for confirmatory purposes.
`C[Si]1(C)O[Si](C)(C)O[Si](C)(C)O[Si](C)(C)O[Si](C)(C)O1` was tested, and the outcome was “inactive”.
With `CCCCCCCCCCCCc1ccc(O)cc1` the outcome was “inactive”.
For `Oc1ccccc1Cc1ccccc1O`, the outcome was “inactive”.
In the case of `CC(C)(C)NC(=O)[C@H]1CC[C@H]2[C@@H]3CC[C@H]4NC(=O)C=C[C@]4(C)[C@H]3CC[C@]12C`, the outcome is reported as “inactive”.
For `CCOC(=O)c1ccc(C)cc1`, the outcome was “inactive”.
`CC1=NN(c2ccc(S(=O)(=O)O)cc2)C(=O)C1N=Nc1ccccc1` (configuration not stated) was tested, and the outcome was “inactive”.
`CC(C)c1cc(C(C)C)cc(C(C)C)c1` was tested, and the outcome was “inactive”.
With `C=CCOC(=O)c1ccc(C(=O)OCC=C)c(C(=O)OCC=C)c1` the outcome was “inactive”.
In the case of `CC(C)COC(=O)CC(C(=O)OCC(C)C)S(=O)(=O)O` (configuration not stated), the outcome is reported as “inactive”.
In the case of `CC12CCC(CC1)C(C)(C)O2`, the AC50 is reported as 19.1 µM (active).
In the case of `CCCCCCC=O`, the outcome is reported as “inactive”.
`Cc1ccc([N+](=O)[O-])cc1N` was tested, and the outcome was “inactive”.
In the case of `CCCCCCCCCCCC(=O)N(C)CC(=O)O`, the outcome is reported as “inactive”.
For `c1ccc(Nc2cccc3ccccc23)cc1`, the outcome was “inactive”.
`O=S(=O)(O)c1ccc(N=Nc2c(O)ccc3ccccc23)cc1` was tested, and the AC50 was 20.7 µM (active).
For `CCN1CN(CC)CN(CC)C1`, the outcome was “inactive”.
For `Oc1ccc(-c2ccccc2)c(Cl)c1`, the outcome was “inactive”.
In the case of `CCCCCC[C@@H](O)C/C=C\CCCCCCCC(=O)OCC(O)CO` (some centres not stated), the outcome is reported as “inactive”.
For `C=C1C[C@H]2[C@@H]3C=C(C)C4=CC(=O)CC[C@]4(C)[C@H]3CC[C@]2(C)[C@@]1(OC(C)=O)C(C)=O`, the outcome was “inactive”.
With `O=C(OCc1ccccc1)c1ccc(O)cc1` the outcome was “inactive” and the AC50 was 10.4 µM (active).
`CCCCCCCOC(=O)c1ccc(O)cc1` was tested, and the AC50 was 12.3 µM (active).
`CCCCCCOC(=O)CCCCC(=O)OCCCCCC` was tested, and the outcome was “inactive”.
With `CCc1cccc(C)c1N` the outcome was “inactive”.
With `Nc1ccc(C(=O)O)cc1` the outcome was “inactive”.
With `C/C=C/C=C/CCCCCCCO` the outcome was “inactive”.
`CC(C)c1ccc(O)c(C(C)C)c1` was tested, and the outcome was “inactive”.
`COC(=O)[C@H](Cc1ccccc1)NC(=O)[C@@H](N)CC(=O)O` (H-Asp-Phe-OMe) was tested, and the outcome was “inactive”.
With `O=C(O)/C=C/c1ccccc1` the outcome was “inactive”.
With `CC(C)(C)N` the outcome was “inactive”.
For `CCCCC/C=C\C/C=C\CCCCCCCC(=O)O`, the AC50 was 6.85 µM (active).
`O=c1c(O)c(-c2ccc(O)cc2O)oc2cc(O)cc(O)c12` was tested, and the outcome was “inactive”.
